Mcl1-Noxa inh: disrupts binding of human Mcl-1 to Noxa peptide; Q07820; TR-FRET Mcl-1/Noxa peptide binding, 2 h; inhibition, % at 21.7 µM; hit rate 1.5% among 220,000;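 active = compounds that cut the protein-peptide binding signal by more than 50% relative to plate controls in a single-dose test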;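 also: His-tagged Mcl-1 with rhodamine Noxa BH3 peptide and terbium anti-His antibody; 0% = Mcl-1 plus Noxa peptide wells and 100% = peptide-only wells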
Target sequence (Q07820 whole entry, looked up): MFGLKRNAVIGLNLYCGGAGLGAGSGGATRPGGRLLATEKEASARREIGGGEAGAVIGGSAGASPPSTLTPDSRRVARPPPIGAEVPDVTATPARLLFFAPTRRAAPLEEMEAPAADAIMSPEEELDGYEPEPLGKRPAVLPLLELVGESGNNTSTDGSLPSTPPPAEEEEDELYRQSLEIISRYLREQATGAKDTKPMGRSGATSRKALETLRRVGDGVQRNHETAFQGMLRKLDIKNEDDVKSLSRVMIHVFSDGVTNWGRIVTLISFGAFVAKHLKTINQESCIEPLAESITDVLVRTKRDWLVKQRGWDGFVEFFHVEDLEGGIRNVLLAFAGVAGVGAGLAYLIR
Hck-Nef inh: inhibitors of human Hck kinase activated by Nef; Recombinant Hck-YEEI plus Nef, Z-Lyte FRET kinase assay; P08631; AID 463187; inhibition, % at 20 µM; hit rate 0.68% among 220,000;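 active = Hck-Nef kinase inhibition above about 50%, limit read from the data; inactive = inhibition below that limit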;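 also: 0% = DMSO with Hck plus Nef and 100% = Hck alone without Nef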
Pf gamet viab: inhibitors of late stage P. falciparum gametocyte viability; P. falciparum stage V gametocytes, ATP luminescence, 24 h; inhibition, % at 10.9 µM; hit rate 0.065% among 150,000; AID 743093;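 active = inhibition above the mean plus 3 SD of compounds within the control limits, set per campaign, cut at about 38% in these data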;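 also: 0% = DMSO wells and 100% = medium only without gametocytes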
Bim-Mcl-1: human Bim-Mcl-1 interaction inhibition | Q07820 | Bead-based flow cytometry, Bim peptide-Mcl-1 binding | inhibition, % at 10 µM | hit rate 0.1% among 190,000 | AID 1009; in the data active = inhibition above about 40%;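 also: 0% = no compound tracer wells and 100% = peptide blocker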
Mcl1 Bid PPI: disrupts binding of human Mcl-1 to Bid peptide. hit rate 0.97% among 220,000. TR-FRET Mcl-1/Bid-Dy647 peptide binding, 1536-well. Q07820. inhibition, % at 21.7 µM;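 active = compounds that cut the binding signal by more than half at the single screening dose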;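 also: His-tagged Mcl-1 with europium anti-His antibody binding Bid BH3 peptide; 0% = Mcl-1 plus peptide wells and 100% = peptide-only wells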
14-3-3 Bad inh: disrupts binding of bovine 14-3-3 zeta to phospho-Bad peptide; TR-FRET 14-3-3zeta/Dy647-pBad peptide displacement, 1 h; hit rate 0.71% among 220,000; P63103; inhibition, % at 21.7 µM;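 active = inhibition above about 70%, limit read from the data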;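 also: 0% = full 14-3-3 plus peptide FRET controls and 100% = background without 14-3-3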
Target sequence (P63103 whole entry, looked up): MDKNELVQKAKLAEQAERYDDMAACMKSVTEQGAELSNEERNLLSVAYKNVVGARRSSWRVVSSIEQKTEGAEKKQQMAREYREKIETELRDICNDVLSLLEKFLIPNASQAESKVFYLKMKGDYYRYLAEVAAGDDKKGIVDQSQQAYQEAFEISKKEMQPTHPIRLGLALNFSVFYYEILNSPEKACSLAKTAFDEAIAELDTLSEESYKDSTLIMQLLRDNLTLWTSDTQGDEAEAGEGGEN
Starred values were filed as active, the others as inactive; [ ] = dose if it differs, or a comment. An excerpt weighted towards active compounds, which were near 2.9% of everything screened.

For CCc1nn2c(=O)cc(COc3ccc(/C=C4\C(=N)N5N=C(CC(C)C)SC5=NC4=O)cc3)nc2s1 the results were Mcl1-Noxa inh 27.2, Hck-Nef inh 26.9, Mcl1 Bid PPI -55.3 and 14-3-3 Bad inh 6.4.
O=C(CSc1ccccc1F)NC(=O)NCc1ccco1 was read as Mcl1-Noxa inh 51.6*, Hck-Nef inh 4.2, Pf gamet viab -33.1, Bim-Mcl-1 0.0, Mcl1 Bid PPI -26.9 and 14-3-3 Bad inh -21.3.
Screening CCCCN1C=C(C(=O)OC)C(c2ccccc2C(F)(F)F)C(C(=O)OC)=C1 returned Mcl1-Noxa inh -12.2, Hck-Nef inh -9.1, Bim-Mcl-1 -1.0, Mcl1 Bid PPI -17.6 and 14-3-3 Bad inh -0.6.
For Cc1c(CCC(=O)O)c(=O)oc2c(C)c(OCc3cc4c(cc3Cl)OCO4)ccc12 the results were Mcl1-Noxa inh 58.1*, Hck-Nef inh -42.8, Pf gamet viab -1.4, Mcl1 Bid PPI -30.7 and 14-3-3 Bad inh -5.2.
N#Cc1c(N)sc(=S)c2c1CCN(Cc1ccccc1)C2 was read as Mcl1-Noxa inh 71.0*, Bim-Mcl-1 3.0, Mcl1 Bid PPI -1.2 and 14-3-3 Bad inh 19.7.
`O=C(CSc1nnc(-c2ccc(S(=O)(=O)N3CCCC3)cc2)o1)N1CCCC1` gave Hck-Nef inh 8.3.
For COc1ccc(NC(=O)CSc2nnc(Cc3cccn3C)n2CCc2ccccc2)cc1OC the results were Mcl1-Noxa inh 5.9, Hck-Nef inh 1.4, Pf gamet viab 9.8, Bim-Mcl-1 -4.0, Mcl1 Bid PPI -44.5 and 14-3-3 Bad inh 16.9.
Screening COc1ccc(Cl)cc1C(=O)Nc1ccc(S(=O)(=O)N2CCCC2)cc1 returned Mcl1-Noxa inh 2.5, Hck-Nef inh -1.0, Bim-Mcl-1 -1.0, Mcl1 Bid PPI -2.6 and 14-3-3 Bad inh 10.7.
For CCOc1nsc(OCC)n1 the results were Mcl1-Noxa inh 59.3*, Hck-Nef inh 10.1, Mcl1 Bid PPI -4.5 and 14-3-3 Bad inh 1.0.
For Cn1c(SCC(=O)c2c(N)n(C)c(=O)n(C)c2=O)nnc1-c1ccccc1 the results were Mcl1-Noxa inh 15.2, Hck-Nef inh 0.7, Pf gamet viab -25.9, Bim-Mcl-1 -5.0, Mcl1 Bid PPI -11.1 and 14-3-3 Bad inh 6.3.
`Nc1nc(SCc2ccc([N+](=O)[O-])cc2)nc2nc3c(cc12)CCCC3` gave Mcl1-Noxa inh 4.5, Hck-Nef inh 0.8, Pf gamet viab 13.9, Bim-Mcl-1 2.0, Mcl1 Bid PPI 78.8* and 14-3-3 Bad inh 13.4.
Screening Cc1ccc(CNc2ccc(O)cc2)cc1 returned Mcl1-Noxa inh 51.8*, Hck-Nef inh 4.9, Bim-Mcl-1 1.0, Mcl1 Bid PPI -18.5 and 14-3-3 Bad inh 6.8.
`Cc1cc(C)nc(/N=C(\N)N2CCCCCC2)n1` gave Mcl1-Noxa inh -6.3, Hck-Nef inh 0.1, Pf gamet viab 19.1, Bim-Mcl-1 -5.0, Mcl1 Bid PPI -12.7 and 14-3-3 Bad inh -1.0.
Cc1ccc2c(c1)N(CCC(=O)NCCN1CCOCC1)C(=O)CO2 was read as Mcl1-Noxa inh 51.6*, Hck-Nef inh 2.9, Pf gamet viab -14.5, Bim-Mcl-1 -3.0, Mcl1 Bid PPI -6.8 and 14-3-3 Bad inh -9.0.
O=C(O)CCCCCN1C(=O)/C(=C\c2cn(-c3ccccc3)nc2-c2cccs2)SC1=S was read as Mcl1-Noxa inh 98.6*, Hck-Nef inh 29.5, Pf gamet viab -8.5, Mcl1 Bid PPI 89.3* and 14-3-3 Bad inh 63.8.
For CC(=O)Nc1ccc2ccccc2c1 the results were Mcl1-Noxa inh 7.7, Hck-Nef inh -1.9, Bim-Mcl-1 -2.0, Mcl1 Bid PPI -11.7 and 14-3-3 Bad inh 92.1*[fluorescence artefact?].
For CC1(OC(=O)C2CCCC2)C(=O)C=C2C=C3CCCCN3C=C2C1=O (centres undefined) the results were Mcl1-Noxa inh 9.6, Hck-Nef inh 19.8, Mcl1 Bid PPI -144.6 and 14-3-3 Bad inh -3.9.
Clc1ccccc1CN1CCc2sccc2C1 was read as Mcl1-Noxa inh 15.8, Hck-Nef inh 1.1, Bim-Mcl-1 -3.0, Mcl1 Bid PPI 88.3* and 14-3-3 Bad inh -0.7.
For O=Cc1cc(Cl)ccc1OCCN1CCC(Cc2ccccc2)CC1 the results were Pf gamet viab -2.2.
`COc1cc2c(cc1OC)C(c1ccc([N+](=O)[O-])cc1)NCC2` (centres undefined) gave Pf gamet viab 20.9.
Screening Cc1ccc(/C=c2\sc3nc(-c4ccco4)nn3c2=O)o1 returned Mcl1-Noxa inh 77.1*, Hck-Nef inh 12.7, Bim-Mcl-1 5.0, Mcl1 Bid PPI 25.4 and 14-3-3 Bad inh 0.6.
For O=C(Nc1ccccc1)c1snc2c(=O)[nH]cnc12 the results were Mcl1-Noxa inh -1.6, Hck-Nef inh 9.5, Bim-Mcl-1 16.0, Mcl1 Bid PPI -4.2 and 14-3-3 Bad inh 2.4.
Cc1nnc(NC(=O)CSc2ccc(-c3ccco3)nn2)s1 was read as Mcl1-Noxa inh 56.3*, Hck-Nef inh 21.1, Pf gamet viab 4.1, Bim-Mcl-1 4.0, Mcl1 Bid PPI -55.7 and 14-3-3 Bad inh -0.3.
`Cc1ccc(CNC(=O)CCS(=O)(=O)c2cccc3nonc23)cc1` gave Mcl1-Noxa inh 4.4, Hck-Nef inh -8.1, Pf gamet viab -1.1, Bim-Mcl-1 -1.0, Mcl1 Bid PPI 93.1* and 14-3-3 Bad inh -4.9.
O=C(Nc1ccccc1)c1ccccc1OCc1cccc([N+](=O)[O-])c1 was read as Mcl1-Noxa inh -4.1, Hck-Nef inh 4.2, Pf gamet viab 17.4, Bim-Mcl-1 0.0, Mcl1 Bid PPI -19.9 and 14-3-3 Bad inh -25.4.
`Cc1nc2ccccc2n1/N=C/c1ccc([N+](=O)[O-])s1` gave Mcl1-Noxa inh 18.9, Hck-Nef inh 4.5, Pf gamet viab -10.5, Bim-Mcl-1 -2.0, Mcl1 Bid PPI 29.2 and 14-3-3 Bad inh 25.2.
`CN1C(=O)S/C(=C/c2ccc(OCc3cccc(C(=O)O)c3)cc2)C1=O` gave Pf gamet viab 10.1.
Screening Cn1c(CCNC(=O)C(C)(C)C)nc2ccccc21 returned Mcl1-Noxa inh 7.5, Hck-Nef inh -0.3, Bim-Mcl-1 0.0, Mcl1 Bid PPI -14.1 and 14-3-3 Bad inh 7.2.
For CCN1C(=O)/C(=C\C=C2/C=CC=CN2CC)SC1=S the results were Mcl1-Noxa inh -22.3, Hck-Nef inh 10.5, Bim-Mcl-1 -5.0, Mcl1 Bid PPI -33.2 and 14-3-3 Bad inh -25.9.
For CC(=O)c1ccc(N2CCN(C(=O)CCCn3c(=S)[nH]c4cc5c(cc4c3=O)OCO5)CC2)cc1 the results were Mcl1-Noxa inh 34.7, Hck-Nef inh 7.5, Pf gamet viab -12.4, Bim-Mcl-1 0.0, Mcl1 Bid PPI 55.3* and 14-3-3 Bad inh -9.0.
For COc1cccc(-n2c(SCc3cc(=O)oc4cc(O)c(O)cc34)nc3ccccc3c2=O)c1 the results were Mcl1-Noxa inh 100.3*, Hck-Nef inh 74.1*, Pf gamet viab -25.3, Bim-Mcl-1 -1.0, Mcl1 Bid PPI -64.3 and 14-3-3 Bad inh 6.3.
